Test results as given in PubChem BioAssay (Tox21).
Results filed as inconclusive are left out. Active and inactive are the calls of the source. The call rests on the fitted dose curve; in most records, active means well fitted activation curve with a large enough effect in the signal ratio in the repeat runs (not every such curve was filed as active); inconclusive means weak or mixed curves; inactive means flat fitted curve, though single readings scatter; the % refers to the signal ratio.

Assay: qHTS assay to identify small molecule agonists of the hypoxia (HIF-1) signaling pathway (AID 1224846)
Settings: HRE-bla ME-180 cells, beta-lactamase ratio, 17 h; series mostly up to 76.8 µM
From the text: U.S. Tox21 Program National Center for Advancing Translational Sciences [NCATS] NIH Chemical Genomics Center [NCGC] U.S. Environmental Protection Agency [EPA] National Institutes of Environmental Health Sciences [NIEHS] National Toxicology Program [NTP] U.S. Food and Drug Administration [FDA] Tox21 Assay Overview: Hypoxia-inducible factor-1 (HIF-1) is the major hypoxia-regulated transcription factor that controls cellular responses to low oxygen concentration. HIF-1 is composed of two subunits: hypoxia responsive HIF-1-alpha and constitutively expressed HIF-1-beta, which is also known as aryl hydrocarbon receptor nuclear translocator. During hypoxic conditions, HIF-1-alpha heterodimerizes with HIF-1-beta and translocates into the nucleus where the HIF-1 complex binds to the hypoxia-response element (HRE) and activates expression of target genes such as VEGF (vascular endothelial growth factor). The HIF-1 pathway is essential to normal growth and development, and is involved in the pathophysiology of cancer, inflammation, and ischemia. Using a beta-lactamase reporter-gene under control of the hypoxia response element, a cell-based assay [CellSensor(TM) HRE-bla ME-180 from Life Technologies, Carlsbad, CA] was used to measure hypoxia-induced signaling. Tox21 10K library compounds were measured for their ability to induce the reporter gene activity.
Tox21 Assay Protocol Summary: HRE-bla ME-180 cells were dispensed at 2,000 cells per well in 6 uL of assay medium containing 0.5% dialyzed FBS into black wall/clear-bottom 1536-well plates using a Multidrop Combi (Thermo Scientific, Waltham, MA) dispenser. After the assay plates were incubated at 37C and 5% CO2 for 5 hrs, 23 nL of compounds dissolved in DMSO, positive controls or DMSO only was transferred to each well of the assay plate using a Pintool station (Kalypsys, San Diego, CA). The assay plates were incubated at 37C and 5% CO2 for 17 hrs. One uL of LiveBLAzerTM B/G FRET substrate (CCF4-AM) (Life Technologies) was added to each well using a Flying Reagent Dispenser (Aurora Discovery, San Diego, CA).

Compound | outcome
CC1(C)C(C=C(Cl)Cl)C1C(=O)OC(C#N)c1cccc(Oc2ccccc2)c1 (stereo not given) | inactive
O=P(O)(O)CCCl | inactive
CC(C)NC(C)C | inactive
CC(C)Oc1cc(-n2nc(C(C)(C)C)oc2=O)c(Cl)cc1Cl | inactive
O=[N+]([O-])c1cccc2ccccc12 | inactive
COP(=O)(OC)OC | inactive
O=[N+]([O-])c1ccc(O)c([N+](=O)[O-])c1 | inactive
CC(C)(C)c1ccccc1O | inactive
O=S(=O)(Oc1ccc(Cl)cc1)c1ccc(Cl)cc1 | inactive
Oc1c(Cl)c(Cl)c(Cl)c(Cl)c1Cl | inactive
CCN(CC)N=O | inactive
S=C1NCCN1 | inactive
CCC(C)(C)c1ccc(O)cc1 | inactive
C=CCc1ccc2c(c1)OCO2 | inactive
CC(O)CCO (stereo not given) | inactive
NC(=S)Nc1ccccc1 | inactive
N#CCCCl | inactive
c1ccc(N=Nc2ccccc2)cc1 | inactive
Oc1cc(Cl)ccc1Cl | inactive
Nc1ccc(Cl)cc1N | inactive

Compound | outcome
CCCCN(CCCC)N=O | inactive
Nc1ccc(-c2ccccc2)cc1 | inactive
C=CCN(CC=C)C(=O)C(Cl)Cl | inactive
Nc1ccc(-c2ccc(N)c(N)c2)cc1N | inactive
c1ccc(-c2cccc(-c3ccccc3)c2)cc1 | inactive
NCc1cccnc1 | inactive
COP(=S)(OC)Oc1cc(Cl)c(Cl)cc1Cl | inactive
CCCCC(CC)COC(=O)c1ccc(C(=O)OCC(CC)CCCC)c(C(=O)OCC(CC)CCCC)c1 (stereo not given) | inactive
CN(C)C(=O)Nc1ccc(Cl)cc1 | inactive
CCN(CC)C(=O)/C(Cl)=C(\C)OP(=O)(OC)OC | inactive
c1ccc(P(c2ccccc2)c2ccccc2)cc1 | inactive
Cc1cc(C)cc(C)c1 | inactive
Brc1ccc(Oc2cc(Br)c(Br)cc2Br)c(Br)c1 | inactive
OCC(O)CO | inactive
CCCCOCCOP(=O)(OCCOCCCC)OCCOCCCC | inactive
N#CC(Br)Br | inactive
CN(C)c1ccc(C(=O)c2ccc(N(C)C)cc2)cc1 | inactive
C=CC(=O)OCCO | inactive
c1nc[nH]n1 | inactive
CCCCCCOC(=O)c1ccccc1C(=O)OCCCCCC | inactive
